Compound activity: PubChem BioAssay, National Center for Advancing Translational Sciences (NCATS)
TDP1 inh – qHTS Assay for Inhibitors of Tyrosyl-DNA Phosphodiesterase (TDP1). Tyrosyl-DNA phosphodiesterase 1 (Homo sapiens), Q9NUW8. recombinant TDP1, AlphaScreen DNA substrate cleavage. Potency, µM (highest dose often 130 µM), inactives show at the highest dose activity change, negative = inhibition, usual class: inhibitors. 350,000 tested, 0.28% active; also: potency is read from the fitted curve at half-maximal effect; nearly all actives have a fitted effect of over 40% in size
Target sequence (Q9NUW8 whole entry, looked up): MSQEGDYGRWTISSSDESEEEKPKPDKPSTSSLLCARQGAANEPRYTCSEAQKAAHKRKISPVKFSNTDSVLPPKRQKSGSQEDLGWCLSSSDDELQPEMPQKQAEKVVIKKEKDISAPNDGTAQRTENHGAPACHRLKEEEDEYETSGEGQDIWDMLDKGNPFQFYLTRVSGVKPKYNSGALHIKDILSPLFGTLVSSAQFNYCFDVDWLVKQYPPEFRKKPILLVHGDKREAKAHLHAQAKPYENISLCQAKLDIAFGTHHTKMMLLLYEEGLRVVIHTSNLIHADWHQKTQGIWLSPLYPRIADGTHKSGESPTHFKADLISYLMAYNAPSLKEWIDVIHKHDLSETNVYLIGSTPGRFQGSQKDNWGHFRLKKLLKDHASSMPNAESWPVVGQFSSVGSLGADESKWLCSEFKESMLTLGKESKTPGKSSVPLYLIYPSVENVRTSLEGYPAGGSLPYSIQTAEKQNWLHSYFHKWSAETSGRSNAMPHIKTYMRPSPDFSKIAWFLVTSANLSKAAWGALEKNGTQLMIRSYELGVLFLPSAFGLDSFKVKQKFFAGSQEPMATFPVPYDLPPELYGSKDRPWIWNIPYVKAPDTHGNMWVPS
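Steps: enzyme plus compound, 15 min RT; add biotin/phosphotyrosine-FITC oligonucleotide (15 nM final), react 5 min; add donor/acceptor beads (10 ug/ml final), 10 min; read AlphaScreen. Tdp1 at 1 nM final.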
DT40 TDP1 no CPT – qHTS for Inhibitors of human tyrosyl-DNA phosphodiesterase 1 (TDP1): qHTS in cells in absence of CPT | DT40 Tdp1-/- hTDP1 cells, no CPT, ATP luminescence, 48 h | Potency, µM (series often up to 46.2 µM), inactives show top-dose activity change, negative = growth inhibition, most hits filed as inhibitors | 420,000 tested, 15% active | AID 686978, 2013; also: potency is read from the fitted curve at half-maximal effect; nearly all actives have a fitted effect of over 55% in size
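Stably hTDP1-transfected Tdp1-null chicken DT40 cells were treated with library compounds minus camptothecin and grown for at least 48 hr at 37 °C, after which cellular ATP was quantified by luminescence.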
IL-1B inflam inh – qHTS for Inhibitors of Inflammasome Signaling: IL-1-beta AlphaLISA Primary Screen; THP-1 LPS/ATP IL-1B secretion, AlphaLISA, 16 h; stronger effect = lower value; activity change, % at 57.5 µM; 360,000 tested, 4.7% active; AID 743279, 2014; in the data active = activity change below about -50%; inconclusive = mostly about -30% to -49%
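Secreted IL-1B measured by AlphaLISA bead assay after 16 h compound exposure of THP-1 cells; compounds (final up to 57.5 uM) added 1 h before LPS (250 ng/mL) and ATP (1.25 mM) stimulation; lower signal means less secretion.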
DT40 TDP1 CPT – qHTS for Inhibitors of human tyrosyl-DNA phosphodiesterase 1 (TDP1): qHTS in cells in presence of CPT | chicken DT40 Tdp1-/-;hTDP1 cells + 20 nM CPT, ATP luminescence, 48 h | Potency, µM (titrated, usually from 46.2 µM), for the others: at the highest dose activity change, negative = growth inhibition, hits mostly inhibitors | 420,000 tested, 12% active; also: potency is read from the fitted curve at half-maximal effect; nearly all actives have a fitted effect of over 55% in size
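Chicken DT40 Tdp1-/- cells complemented with human TDP1, 400 cells/well, exposed to compounds plus 20 nM camptothecin for at least 48 h at 37 C; viability read as ATP content by CellTiter-Glo luminescence.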
Six1-Eya2 blk – qHTS Assay for Inhibitors of the Six1/Eya2 Interaction; AlphaScreen GST-Six1/His-Eya2 binding, biochemical; stronger effect = lower value; 360,000 tested, 0.56% active; Homeobox protein SIX1 (Homo sapiens) + Protein phosphatase EYA2 (Homo sapiens), …; AID 651725, 2012; activity change, % (concentration not given with the values); in the data active = activity change below about -65%; inconclusive = mostly about -30% to -63%
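GST-Six1 + His-Eya2 (5X stock: 250/500 nM); Tris pH 8.0, 300 mM NaCl, 0.05% BSA, 0.02% Tween 20; GSH donor/Ni acceptor beads; 1 h 37 °C dark; AlphaScreen readout.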
CtBP-E1A inh – qHTS Assay for Inhibitors of the CtBP/E1A Interaction; CtBP / adenovirus E1A interaction (AlphaScreen); 340,000 tested, 0.49% active; AlphaScreen GST-E1A/His-CtBP binding, 1536-well; stronger effect = lower value; activity change, % (test concentration not listed); in the data active = activity change below about -65%; inconclusive = mostly about -30% to -63%
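AlphaScreen with 125 nM GST-E1A and 125 nM His-CtBP (5X stocks) in Tris pH 8.0, 300 mM NaCl, BSA, Tween 20, TCEP. Compounds preincubated 2 h at 37 deg C, then glutathione donor/nickel acceptor beads added for 1 h at 37 deg C in dark.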
* = called active by the depositor; ? = inconclusive; . = no result shown; [ ] = dose if it differs, or a comment. In the library only some 18% were active in any assay of this set; here they are far more common. Unless noted, calls follow the shape of the dose curve; as a rule, active = well fitted curve in the direction sought with a large enough effect; inconclusive = small, poorly fitted or top-dose-only effect, or another doubt; inactive = no such curve, though single readings can be large; an effect the other way counts as inactive or inconclusive. % is scaled to controls: 0 for no effect and ±100 for the full control effect.

SMILES	TDP1 inh	DT40 TDP1 no CPT	IL-1B inflam inh	DT40 TDP1 CPT	Six1-Eya2 blk	CtBP-E1A inh
O=C(O)c1c2c(nc3ccc(Cl)cc13)CCC2	.	-16.0%	25.7	1.3%	1.0	4.3
C=C1CCC[C@]2(C)C[C@H]3OC(=O)C(CN[C@@H](C)c4ccccc4)[C@H]3CC12 (stereo not given in full)	.	?	-86.9*	?	9.3	1.8
COc1cc(OC)c2nc(C)c3c(c2c1)N(c1ccc(O)cc1)CC3	1.0%	16.4µM*	.	?	-14.1	0.0
Cc1ccc(-c2ccccc2NC(=O)C2C3C=CC(C3)C2C(=O)O)o1 (stereo not given)	3.9%	-18.8%	3.9	-27.9%	-2.5	-1.6
COc1ccc(-c2cc(=O)oc3cc(OCC(=O)NCCCn4ccnc4)ccc23)cc1	.	?	-4.8	20.6µM*	-7.6	-11.8
COc1ccc(CN(CC(O)COCc2ccccc2)S(=O)(=O)c2ccccc2Br)cc1OC (stereo not given)	0.7%[56.1 µM]	16.4µM*	-63.8*	?	-24.8	-11.2
O=C(Nc1ccc(F)c(Cl)c1)c1cc(C2CCCN(C(=O)C3CC3)C2)on1 (stereo not given)	.	?	-16.3	?	0.1	0.4
O=[N+]([O-])c1ccc(-n2nnnc2-c2ccccc2)c([N+](=O)[O-])c1	4.7%	2.91µM*	-64.1*	3.66µM*	-22.5	-13.2
C=CCN1C(=O)c2ccc(C(=O)NCCOc3ccccc3F)cc2C1=O	3.6%	5.8%	3.8	-3.9%	-0.4	3.5
C[C@H](CCC(=O)O)[C@H]1CC[C@@H]2[C@H]3[C@@H](C[C@@H](O)[C@]21C)[C@]1(C)CC[C@H](O)C[C@@H]1C[C@@H]3O	8.5%	.	.	.	.	.
O=C(COc1ccc(Cl)cc1)N(Cc1cccs1)C1CCS(=O)(=O)C1 (stereo not given)	.	?	-10.0	-25.3%	23.0	0.0
CC12CCC(=O)C=C1CCC1C2C(=O)CC2(C)C1CC[C@]2(O)C(=O)CO (stereo not given in full)	.	-11.7%	-27.6	-13.0%	-0.5	-3.1
O=c1c(Cl)c(N2CCCCC2)cnn1-c1nc2ccccc2[nH]1	4.1%	20.6µM*	-15.2	?	6.3	8.2
COc1ccc(OCc2cc(C(=O)N(C)Cc3cnccn3)no2)c(Cl)c1	6.9%[56.1 µM]	-1.0%	37.7	4.6%	5.1	0.0
C=CC[C@H](c1ccc(F)cc1)N(CC(C)C)S(=O)(=O)C=C	.	11.2µM*	.	?	.	.
c1ccc(-c2cnnc(-c3ccccn3)n2)cc1	.	?	-5.7	-30.0%	-88.0*	-76.1*
COc1cc(/C=C2\SC(=S)N(NC(=O)c3ccccc3O)C2=O)ccc1O	.	25.9µM*	23.2	?	?	?
CC(=O)NCc1ccc(C(=O)CCl)s1	3.5%	1.16µM*	-17.4	0.517µM*	-14.7	0.0
O=C(COC(=O)C1CC(=O)N(c2ccc3c(c2)OCCO3)C1)Nc1ccc2c(c1)CCC2 (stereo not given)	4.0%	-5.1%	10.0	-11.4%	2.7	2.2
CCCCCn1c(=O)[nH]c2cc(C(=O)N3CCN(c4ccc(F)cc4)CC3)ccc2c1=O	.	8.2µM*	7.4	?	-0.6	2.6
COc1cc(Nc2ccc(C)cc2)c([N+](=O)[O-])nc1[N+](=O)[O-]	5.0%	2.59µM*	73.5	2.06µM*	-0.1	4.4
O=C(Nc1ccccc1Cl)N1CCC2(CC1)Oc1ccccc1C(=O)N2Cc1ccc(F)cc1	5.7%	20.6µM*	.	?	.	.
CCCn1cc(S(=O)(=O)c2ccccc2)c(=O)c2cc(CC)ccc21	6.5%	5.4%	-50.2*	6.3%	8.1	-10.6
COc1ccccc1Nc1nc(NCc2ccco2)c2ccccc2n1	7.0%	20.6µM*	.	?	-3.4	-4.8
COc1ccc(-c2cc(C(F)(F)F)n3nc(C(=O)N4CCCCC4)cc3n2)cc1	-3.2%	23.1µM*	-53.1*	16.4µM*	1.5	11.8
SMILES	TDP1 inh	DT40 TDP1 no CPT	IL-1B inflam inh	DT40 TDP1 CPT	Six1-Eya2 blk	CtBP-E1A inh
Cc1ccc(C(NC(=O)N2CCOCC2)C(Cl)Cl)cc1F (stereo not given)	0.6%	5.9%	20.3	?	8.1	3.5
COc1ccc(CNC(=O)C[C@H]2C(=O)N(C3CCCCC3)C[C@@H]2Cc2ccccc2)cc1	.	-25.0%	9.6	?	0.4	-6.2
O=C(Nc1ccccc1N1CCOCC1)c1ccc([N+](=O)[O-])o1	4.3%	14.6µM*	-1.3	11.6µM*	3.5	-1.4
FC(F)Oc1ccc(-c2csc(=Nc3cccnc3)n2CC2CCCO2)cc1 (stereo not given)	-5.8%	13µM*	-3.1	14.6µM*	-12.0	-9.0
COc1ccc(-c2nc3ccccc3c(=O)[nH]2)cc1	2.8%	-20.1%	17.6	-20.9%	-3.6	6.7
CC(C)C[C@H]1CNC(=S)N1C[C@H]1CCCN1C[C@H](CC(C)C)N1C[C@H](Cc2ccc(O)cc2)N(CC2CCCCC2)C1=S	.	13µM*	-61.9*	10.3µM*	-2.9	-1.4
C[C@]12CCC(=O)C=C1CCC1C3CC[C@](O)(C(=O)CO)[C@@]3(C)CC3OC312 (stereo not given in full)	5.6%	-2.2%[9.04 µM]	.	-11.0%[9.04 µM]	.	.
CCCCCNCc1ccc(Cl)cc1	-2.3%	-12.6%	5.7	17.3%	8.2	8.6
CCCn1cc(S(=O)(=O)c2ccccc2)c(=O)c2cc(OC)c(OC)cc21	4.1%	17.1%	?	-5.3%	-5.4	0.3
CCc1ccc(NC(=O)Cn2c3ncccc3c(=O)n2-c2ccc(C)c(C)c2)cc1	0.0%	?	.	?	.	.
COc1ccc(C2Nc3ccccc3C(=O)N2c2ccc(F)cc2)cc1COc1ccc(NC(C)=O)cc1 (stereo not given)	0.3%	25.1µM*	.	?	.	.
COc1ccc(/C=N/NC(=O)CCn2nc(C)cc2C)cc1O	0.0%	8.3%	16.9	0.3%	0.3	-3.6
O=C(CSc1n[nH]c(-c2ccccc2)n1)NCCCc1ccccc1	5.4%	20.6µM*	.	?	.	.
COc1ccccc1-n1cnc(N)c1C(C)=O	-6.2%	-9.5%	18.1	-6.9%	10.0	3.4
O=c1c2ccccc2ncn1-c1ccc(Cl)c(Cl)c1	4.7%	3.2%	2.2	-15.7%	2.8	8.7
CN1CC=C2C(C#N)=C(N)C(C#N)(C#N)[C@H](c3ccoc3)[C@H]2C1	.	20.6µM*	20.6	?	?	?
